From PubChem BioAssay (NCATS)
Records with an inconclusive call do not appear. Where a call stands in place of a potency, no number is given. The source made the active and inactive calls. Calls follow the shape of the dose curve; as a rule, active = well fitted inhibition curve with a large enough effect; inconclusive = small, poorly fitted or top-dose-only effect; inactive = flat fitted curve, though single readings scatter.

Experiments:
[1] = target: Glutathione peroxidase 1 (Homo sapiens) (UniProt P07203); experiment: Primary qHTS Assay for Inhibitors of Recombinant Selenoprotein Glutathione Peroxidase 1 (GPX1) (AID 1845191)
Summary of the method: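 GPX1 10 nM, GR 100 nM, GSH 1 mM, NADPH 0.5 mM, CHP 0.5 mM (final). 30-min cpd preincubation, RT. Ex340/Em450 read t=0, t=15 min.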

[2] = target: Phospholipid hydroperoxide glutathione peroxidase GPX4 (Homo sapiens) (UniProt P36969); experiment: Primary qHTS Assay for Inhibitors of Recombinant Selenoprotein Glutathione Peroxidase 4 (GPX4) (AID 1845192)
Summary of the method: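 qHTS, GR-coupled: GPX4 200 nM + cpd 30 min RT → GSH 1 mM, NADPH 0.5 mM, GR 100 nM → CHP 0.5 mM start; fluor 340/450 at t0 and t15 min; no-enzyme wells as control.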
Also: nearly all actives have a fitted effect of over 65% in size.

Glutathione peroxidase 1 (Homo sapiens), sequence (P07203 whole entry, looked up): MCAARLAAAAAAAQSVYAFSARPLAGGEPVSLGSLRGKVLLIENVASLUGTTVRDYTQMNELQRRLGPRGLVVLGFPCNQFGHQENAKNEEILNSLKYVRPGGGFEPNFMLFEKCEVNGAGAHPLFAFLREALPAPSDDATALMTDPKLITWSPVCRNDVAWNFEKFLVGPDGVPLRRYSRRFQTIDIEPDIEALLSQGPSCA
Phospholipid hydroperoxide glutathione peroxidase GPX4 (Homo sapiens), sequence (P36969 whole entry, looked up): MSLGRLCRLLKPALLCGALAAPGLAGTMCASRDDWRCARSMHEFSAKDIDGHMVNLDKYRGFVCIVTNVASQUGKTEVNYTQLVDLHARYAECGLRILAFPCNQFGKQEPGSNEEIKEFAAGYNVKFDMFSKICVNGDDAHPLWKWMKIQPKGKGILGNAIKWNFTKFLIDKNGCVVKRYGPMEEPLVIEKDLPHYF

Structure (SMILES) | Potency [1] | Potency [2]
CCC(=O)NC[C@@H]1C[C@H]1c1cccc2c1CCO2 | inactive | inactive
O=C(OC1C(OC(=O)c2cccnc2)C(OC(=O)c2cccnc2)C(OC(=O)c2cccnc2)C(OC(=O)c2cccnc2)C1OC(=O)c1cccnc1)c1cccnc1 (stereo not drawn) | inactive | inactive
OC(c1ccccc1)(c1ccccc1)C12CC[N+](CCOCc3ccccc3)(CC1)CC2 | inactive | inactive
CCC(c1ccccc1)c1c(O)c2ccccc2oc1=O (stereo not drawn) | inactive | inactive
